Source: PubChem BioAssay
Activity calls are given as the source filed them. Unless noted, how the calls were made is not given here.

Tests used:
[1] = HepG2 liver cancer cell viability effects, profiling panel, resazurin fluorescence, 24 h, PK04 Diversity Set (AID 1172); details: higher = more signal; further: test concentration not given here
[2] = basal S. cerevisiae growth modulation, no modifier, primary screen, OD600, strain BY4716, 24 h, basal condition (AID 1173); details: OD600, 24 h, higher = more signal, called active from +8 up or from −8 down
[3] = MM1S myeloma cell viability, profiling panel, resazurin fluorescence, basal, 24 h, PK04 Diversity Set (AID 1174); details: higher = more signal, called active from +8 up or from −8 down;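 further: MM1S multiple myeloma cell line; test concentration not given here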
[4] = biological target: Dihydroorotate dehydrogenase (quinone), mitochondrial (Plasmodium falciparum (isolate 3D7)) (UniProt Q08210); assay: PfDHODH enzyme inhibitors, primary screen, biochemical, C-terminal His tag, absorbance 600 nm (AID 1175); details: DCIP absorbance 600 nm, higher = more signal, called active from +8 up or from −8 down;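 further: recombinant parasite enzyme with a five histidine tag at its C terminus; test concentration not given here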
Dihydroorotate dehydrogenase (quinone), mitochondrial (Plasmodium falciparum (isolate 3D7)), sequence (Q08210 whole entry, looked up): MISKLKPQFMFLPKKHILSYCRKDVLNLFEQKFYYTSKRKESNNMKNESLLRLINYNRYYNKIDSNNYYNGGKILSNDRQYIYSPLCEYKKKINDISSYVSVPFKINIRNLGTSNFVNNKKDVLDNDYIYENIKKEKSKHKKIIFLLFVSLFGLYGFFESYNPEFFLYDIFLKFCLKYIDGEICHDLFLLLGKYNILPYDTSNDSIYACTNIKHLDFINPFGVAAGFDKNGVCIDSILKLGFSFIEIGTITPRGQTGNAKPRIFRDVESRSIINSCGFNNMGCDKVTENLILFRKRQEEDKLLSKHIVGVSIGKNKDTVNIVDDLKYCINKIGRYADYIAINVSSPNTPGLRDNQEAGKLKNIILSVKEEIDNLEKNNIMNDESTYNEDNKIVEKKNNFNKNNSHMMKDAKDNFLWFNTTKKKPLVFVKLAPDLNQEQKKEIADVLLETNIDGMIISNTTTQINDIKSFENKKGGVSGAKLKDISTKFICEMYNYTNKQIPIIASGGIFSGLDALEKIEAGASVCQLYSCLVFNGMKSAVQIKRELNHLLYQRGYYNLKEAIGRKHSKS

[5] = P. aeruginosa biofilm formation inhibitors, primary screen, strain PAO1, LB-PBS medium, absorbance 600 nm (AID 1176); further: test concentration not given here; details: P. aeruginosa PAO1 growth/biofilm, A600, 12 h; higher = more signal
[6] = S. cerevisiae RM11-1a growth modifiers, primary screen, strain RM11-1a, OD600, basal, 24 h (AID 1177); details: OD600, 24 h, higher = more signal, called active from +8 up or from −8 down;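 further: cultures grown under basal conditions with no added stressor; test concentration not given here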
[7] = E. coli acrAB mutant growth effects, primary screen, E. coli filamentation inducers, strain DRC39, OD650, 24 h (AID 1178); details: higher = more signal, called active from +8 up or from −8 down;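 further: growth measured as culture turbidity by optical density at 650 nm; test concentration not given here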
[8] = E. coli acrAB mutant growth effects, primary screen, E. coli filamentation inducers, strain DRC39, OD650, 48 h (AID 1179);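 further: screen aims at cell division blockers that make cells filament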; details: E. coli DRC39 delta-acrAB growth, higher = more signal, called active from +8 up or from −8 down
[9] = RPMI8226 myeloma cell viability, profiling panel, resazurin fluorescence, basal, 24 h, PK04 Diversity Set (AID 1180); details: higher = more signal;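 further: RPMI8826 multiple myeloma cell line at 5000 cells per well; test concentration not given here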
[10] = biological target: E3 ubiquitin-protein ligase XIAP (Homo sapiens) (UniProt P98170); assay: XIAP binders, primary screen, biophysical, small-molecule microarray, fluorescence 635 nm (AID 1181); details: small-molecule microarray binding, higher = more signal;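 further: score merges 667 nm emission and signal to noise over triplicate slides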
E3 ubiquitin-protein ligase XIAP (Homo sapiens), sequence (P98170 whole entry, looked up): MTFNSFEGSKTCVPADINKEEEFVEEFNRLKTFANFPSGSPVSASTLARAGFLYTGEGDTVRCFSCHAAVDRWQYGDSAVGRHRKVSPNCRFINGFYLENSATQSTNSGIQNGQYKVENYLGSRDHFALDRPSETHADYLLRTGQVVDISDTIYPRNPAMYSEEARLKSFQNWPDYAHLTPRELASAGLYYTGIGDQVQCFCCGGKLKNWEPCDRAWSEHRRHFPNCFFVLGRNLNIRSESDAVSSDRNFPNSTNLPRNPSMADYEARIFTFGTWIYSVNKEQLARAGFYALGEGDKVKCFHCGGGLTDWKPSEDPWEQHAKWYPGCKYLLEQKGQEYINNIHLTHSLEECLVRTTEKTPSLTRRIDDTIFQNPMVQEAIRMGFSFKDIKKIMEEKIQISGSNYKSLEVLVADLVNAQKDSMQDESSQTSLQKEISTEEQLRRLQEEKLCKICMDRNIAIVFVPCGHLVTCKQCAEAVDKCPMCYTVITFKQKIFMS

SMILES	z-score [1]	z-score [2]	z-score [3]	composite z-score [4]	z-score [5]	z-score [6]	z-score [7]	z-score [8]	z-score [9]	composite z-score [10]
CCCNC(=O)OC[C@H]1O[C@H](CCON=C[C@@H](OC)[C@H](C)C=CCC(=O)OC)C=C[C@@H]1Oc1ccc(OC)cc1	0.173	0.746 (inactive)	0.345 (inactive)	0.329 (inactive)	-0.537 (inactive)	0.198 (inactive)	0.356 (inactive)	0.138 (inactive)	1.95	-0.0361
N#Cc1ccc(NN2C(C(O)c3cc(C(F)(F)F)cc(C(F)(F)F)c3)C=CC3C(=O)N(c4ccccc4)C(=O)C32)cc1 (stereo not given)	-1.75	-0.102 (inactive)	-0.758 (inactive)	0.678 (inactive)	1.14 (inactive)	-0.0165 (inactive)	-1.55 (inactive)	-0.56 (inactive)	-0.409	0.0239
CCOC(=O)[C@H](Cc1ccccc1)NC(=O)CCC1CC(OC(=O)NCc2ccc3c(c2)OCO3)CC2(CCCC(COC(=O)NCC3CCCCC3)O2)O1 (stereo not given in full)	1.19	-0.653 (inactive)	0.625 (inactive)	-0.0475 (inactive)	-0.695 (inactive)	0.104 (inactive)	0.0066 (inactive)	0.216 (inactive)	0.419	0.257
CCOC(=O)CCN1C(=O)[C@H]2[C@H]3[C@H](O)[C@H](O)CC(=O)[C@H]3CC[C@H]2C1=O	-0.228	-0.329 (inactive)	0.552 (inactive)	-2.85 (inactive)	0.0122 (inactive)	-0.336 (inactive)	0.231 (inactive)	-1.81 (inactive)	0.566	0.065
COc1ccccc1CN1C(=O)c2ccccc2[C@@H](C(=O)NCC(F)(F)F)[C@@H]1c1ccc(CO)cc1	1.06	0.403 (inactive)	-1.15 (inactive)	0.338 (inactive)	0.512 (inactive)	-0.0178 (inactive)	0.796 (inactive)	1.69 (inactive)	0.268	-0.148
CCCC[C@@H](O)C1=C(C)C[C@H]2C(=O)N(Cc3ccccc3)C(=O)[C@H]2[C@H]1CO	-0.31	-3.87 (inactive)	-0.327 (inactive)	-2.65 (inactive)	0.27 (inactive)	0.161 (inactive)	0.11 (inactive)	0.183 (inactive)	-0.287	-0.0911
CN(C)C(=O)[C@@]1(Cc2ccccc2)N=C(c2ccc(OCCCO)cc2)O[C@H]1c1ccccc1CN=[N+]=[N-]	-0.412	-0.618 (inactive)	-1.23 (inactive)	0.519 (inactive)	0.535 (inactive)	-0.112 (inactive)	-0.0193 (inactive)	-0.139 (inactive)	-1.23	0.215
C[C@@H]1CC[C@H]2C(=O)O[C@H](COc3ccc(C(C)(C)C)cc3)CN2[C@H]1c1ccc(Br)cc1	0.182	0.789 (inactive)	0.837 (inactive)	0.702 (inactive)	0.18 (inactive)	1.71 (inactive)	-0.474 (inactive)	-0.438 (inactive)	1.12	-0.0118
C#C[C@@H]1Oc2ccccc2S(=O)(=O)N2CCC[C@H]12	-0.768	-2.6 (inactive)	-0.46 (inactive)	0.515 (inactive)	0.0359 (inactive)	0.494 (inactive)	-0.689 (inactive)	-0.816 (inactive)	-0.776	-0.38
CO[C@@H]1COC(=O)CC=C[C@@H](C)COC(=O)[C@H](COCc2ccccc2)NC(=O)CC=C[C@H]1C	-0.466	-0.591 (inactive)	0.579 (inactive)	0.777 (inactive)	-0.969 (inactive)	0.158 (inactive)	0.489 (inactive)	-0.0248 (inactive)	0.783	0.122
Cc1ccc(S(=O)(=O)N[C@@H]2COC(=O)[C@H](C)COC(=O)CC=C[C@H]2C)cc1	0.285	0.773 (inactive)	0.222 (inactive)	0.576 (inactive)	-0.601 (inactive)	1.3 (inactive)	-0.0401 (inactive)	-1.2 (inactive)	0.242	-0.13
CCOC(=O)NN=C1C[C@@H](O)[C@@H](O)[C@@H]2[C@@H]3C(=O)N(C[C@@H]4CCCO4)C(=O)[C@@H]3CC[C@@H]12	0.208	0.623 (inactive)	-0.307 (inactive)	-0.851 (inactive)	-0.674 (inactive)	0.664 (inactive)	0.914 (inactive)	1.4 (inactive)	0.0557	0.0432
CO[C@@H]1COC(=O)CC=C[C@@H](C)[C@@H]2C=C[C@H](O)[C@@H](COC(=O)[C@H](C)NC(=O)CC=C[C@H]1C)O2	0.592	-0.0997 (inactive)	0.945 (inactive)	-1.15 (inactive)	-0.786 (inactive)	-1 (inactive)	0.574 (inactive)	-0.637 (inactive)	1.61	-0.102
C[C@@H]1C=CCC(=O)OC[C@H](C)C(=O)OC[C@H]2O[C@H]1C=C[C@H]2O	0.0061	-0.368 (inactive)	0.313 (inactive)	0.603 (inactive)	-0.814 (inactive)	1.14 (inactive)	0.0992 (inactive)	-0.249 (inactive)	0.52	-0.379
[N-]=[N+]=Nc1ccccc1C[C@@]1(C(N)=O)N=C(c2ccc(OCCCO)cc2)O[C@@H]1c1ccccc1	-0.501	-1.86 (inactive)	-0.6 (inactive)	-0.684 (inactive)	0.218 (inactive)	-0.364 (inactive)	0.289 (inactive)	-1.01 (inactive)	-0.652	-0.0344
O=C1[C@H]2[C@H]3[C@H](O)[C@H](O)CC(=NO[C@@H]4O[C@H](CO)[C@@H](O)[C@H](O)[C@H]4O)[C@@H]3CC[C@H]2C(=O)N1c1ccc(F)cc1F	0.662	-0.767 (inactive)	0.412 (inactive)	-1.39 (inactive)	-0.118 (inactive)	-0.815 (inactive)	0.789 (inactive)	0.391 (inactive)	0.741	-0.313
CO[C@@H]1COC(=O)[C@@H]2CCCN2C(=O)[C@@H](C)COC(=O)[C@H](COCc2ccccc2)NC(=O)CC=C[C@H]1C	-0.327	0.185 (inactive)	-0.722 (inactive)	-0.241 (inactive)	-0.455 (inactive)	0.549 (inactive)	-0.489 (inactive)	-1.98 (inactive)	-0.228	-0.153
O=C1c2ccccc2[C@@]2(Cc3ccccc3N(C3CC3)C2=O)[C@H](c2ccc(CO)cc2)N1Cc1ccccc1C(F)(F)F	-0.506	0.194 (inactive)	0.187 (inactive)	-9.3 (active)	0.242 (inactive)	-0.887 (inactive)	-0.201 (inactive)	-0.136 (inactive)	-0.398	0.0428
C[N+](C)(C)CCCCCCNC(=O)[C@@H]1C[C@@H]2C(=O)N3CCC[C@H]3C(=O)N2[C@@H]1c1cccc(OCCO)c1	2.14	-0.887 (inactive)	0.984 (inactive)	-1.83 (inactive)	0.808 (inactive)	-0.183 (inactive)	0.0995 (inactive)	-0.514 (inactive)	-0.245	-0.0655
COc1ccc(O[C@H]2C=C[C@@H](c3ccccc3)O[C@@H]2COC(=O)CCC(C)=NOCC[C@@H]2C=C[C@H](OC(C)=O)[C@@H](COC(C)=O)O2)cc1	0.453	1.51 (inactive)	0.595 (inactive)	-0.64 (inactive)	-0.455 (inactive)	0.893 (inactive)	0.265 (inactive)	-0.0862 (inactive)	0.485	0.388
O=C1CCCC=C1C(O)CCOCc1ccccc1 (stereo not given)	0.123	-1.76 (inactive)	-0.43 (inactive)	-0.0462 (inactive)	0.602 (inactive)	-0.735 (inactive)	-0.88 (inactive)	-1.74 (inactive)	0.104	-0.0525
CCCC=C(CCC)[C@@H](NC(=O)c1ccc(-c2ccccc2)cc1)c1ccc(C(=O)OC)cc1	0.664	1.44 (inactive)	-0.438 (inactive)	0.407 (inactive)	-0.126 (inactive)	1.23 (inactive)	0.0519 (inactive)	-0.21 (inactive)	-0.361	0.0512
COCCCNC(=O)[C@@]1(CCS(=O)(=O)c2ccccc2)N=C(c2ccc(OCCCO)cc2)O[C@H]1c1ccccc1	1.62	-0.44 (inactive)	0.745 (inactive)	0.514 (inactive)	0.0963 (inactive)	-0.287 (inactive)	1.34 (inactive)	0.953 (inactive)	0.806	0.14
